Shown are actives, neighbours in structure and some others; about 7.3% of the full set was active somewhere.
ELG1 genotox = qHTS screen for small molecules that induce genotoxicity in human embryonic kidney (HEK293T) cells expressing luciferase-tagged ELG1; HEK293T ELG1-luciferase reporter, luminescence, 16 h; Potency, µM (series often up to 46 µM), inactives show at the top dose activity change, positive = activation, most hits filed as activators; 330,000 tested, 1.3% active; note: % of control where 0% means no effect; nearly all actives have a fitted effect of over 60% in size
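Luminescence read-out: rising ELG1-luciferase signal, reflecting elevated ELG1 protein under genetic stress, flags genotoxic compounds. Cells were treated for 16 hr at 37 °C before ONE-Glo detection.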
FLuc modulator = qHTS profiling assay for firefly luciferase inhibitor/activator using purifed enzyme and Km concentrations of substrates (counterscreen for miR-21 project) | Luciferin 4-monooxygenase (Photinus pyralis), P08659 | purified FLuc, Km substrates, luminescence inhibition | Potency, µM (doses to about 57.5 µM), without a hit: at the top dose activity change, negative = inhibition, most hits filed as inhibitors | 360,000 tested, 6.9% active | AID 588342, 2011;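 note: plate controls were vehicle for no effect and reference inhibitor for full effect; nearly all actives have a fitted effect of over 55% in size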
Target sequence (P08659 whole entry, looked up): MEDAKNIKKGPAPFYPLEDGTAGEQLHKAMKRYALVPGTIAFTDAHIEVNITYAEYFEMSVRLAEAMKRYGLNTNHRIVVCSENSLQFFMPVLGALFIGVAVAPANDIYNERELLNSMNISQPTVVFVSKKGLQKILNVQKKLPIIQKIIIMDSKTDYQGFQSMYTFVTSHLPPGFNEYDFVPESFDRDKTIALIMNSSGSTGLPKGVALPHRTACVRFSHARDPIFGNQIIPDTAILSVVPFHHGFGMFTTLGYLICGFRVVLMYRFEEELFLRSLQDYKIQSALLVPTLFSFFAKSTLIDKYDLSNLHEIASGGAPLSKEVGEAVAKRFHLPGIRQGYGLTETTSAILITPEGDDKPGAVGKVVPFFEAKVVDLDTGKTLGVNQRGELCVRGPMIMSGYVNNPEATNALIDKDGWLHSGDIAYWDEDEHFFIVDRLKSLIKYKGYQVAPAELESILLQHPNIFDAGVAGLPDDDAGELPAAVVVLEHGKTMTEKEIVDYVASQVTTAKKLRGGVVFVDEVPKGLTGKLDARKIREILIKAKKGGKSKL
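Biochemical qHTS of compounds, final roughly 60 µM downward over six points, against 10 nM purified firefly luciferase using Km concentrations of substrates (10 uM D-luciferin, 10 uM ATP) in Tris acetate pH 7.5 buffer; luminescence output.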
Rab9 promoter act = qHTS Assay for Rab9 Promoter Activators. Huh7 Rab9 promoter-luciferase reporter, luminescence, 24 h. Potency, µM (doses to about 9.22 µM), for inactives: at the highest dose activation, negative = inhibition, usual class: activators. 320,000 tested, 2.8% active. AID 485297, 2010; note: % of control where 0% means no effect; nearly all actives have a fitted effect of over 60% in size
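Cell-based reporter: Huh7 stable for Rab9 promoter-driven luciferase, plated in reduced-serum medium with 10% FBS at 1500 cells/well, compound-treated 24 h at 37 °C, luminescence read after 10 min reagent.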
p53 reactivator = qHTS assay for re-activators of p53 using a Luc reporter | 320,000 tested, 0.063% active | H1299 p53-A138V BP100-luciferase reporter, luminescence, 24 h | Potency, µM (highest dose often 92.2 µM), for the others: at the highest dose activity change, positive = activation, hits mostly activators | AID 504706, 2011; note: % of control where 0% means no effect; nearly all actives have a fitted effect of over 45% in size
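H1299 (p53-null), stable ts p53-A138V + BP100-Luc; 1000 cells/well, Opti-MEM/10% FBS; cpd 4 pt, 1:5; 24 h, 37 deg C, 5% CO2; detection reagent 10 min RT; luminescence.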
NPC1 promoter act = qHTS Assay for NPC1 Promoter Activators; Potency, µM (titrated, usually from 9.22 µM), inactives show top-dose activation, most hits filed as activators; Huh7 NPC1 promoter luciferase reporter, 24 h; 320,000 tested, 2.4% active; AID 485313, 2010; note: % of control where 0% means no effect; nearly all actives have a fitted effect of over 60% in size
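Readout is luciferase luminescence, reflecting NPC1 promoter activation in stably transfected Huh7 cells after 24 h compound exposure at 37 °C in reduced-serum medium with 10% FBS.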
SMN2 splice enh = qHTS Assay for Enhancers of SMN2 Splice Variant Expression. Potency, µM (doses to about 46.1 µM), inactives show at the highest dose activity change, positive = activation, actives largely listed as activators. HEK293 SMN2-luciferase splicing reporter, luminescence, 30-36 h. 210,000 tested, 2.8% active. AID 1458, 2008; note: % of control where 0% means no effect; nearly all actives have a fitted effect of over 55% in size
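HEK293 cells carry an SMN2 […]–luciferase reporter in which exon 7 inclusion puts luciferase in frame. Cells were plated 10-12 h before compound addition, then incubated 30-36 h at 37C. ONE-Glo luminescence was read; sodium butyrate at 4.5 mM final served as control.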
Numbers without * were called inactive; u = inconclusive; x = no result shown; [ ] = another dose, or the depositor's remark. Calls come from the whole dose curve; as a rule, active = well fitted curve in the direction sought with a large enough effect; inconclusive = small, poorly fitted or top-dose-only effect, or another doubt; inactive = no such curve, though single readings can be large; an effect the other way counts as inactive or inconclusive. Potency is the fitted concentration of half-maximal effect.

SMILES | ELG1 genotox | FLuc modulator | Rab9 promoter act | p53 reactivator | NPC1 promoter act | SMN2 splice enh
COc1ccc(OCC(=O)Nc2nonc2NC(=O)COc2ccc(OC)cc2)cc1 | 1.8% | 1.9µM* | 1.7% | 10.7% | 1.1% | 13.5%
Oc1cc(-n2cccn2)c(O)cc1-n1cccn1 | u | 16.9µM* | -2.0% | -10.0% | -0.5% | x
CC1C/C(=C\c2cccnc2)C(=O)/C(=C/c2cccnc2)C1 (stereo not drawn) | -15.3% | -5.5% | -48.4% | -19.6% | -33.5% | 1.8%[1.84 µM]
O=c1oc2cc(O)ccc2cc1-c1nnc(Nc2ccccc2F)s1 | x | 2.39µM* | x | x | x | 3.98µM*
Cn1ccc2cc(-c3ccc4ncnc(NCc5cccnc5)c4c3)ccc21 | x | 19µM* | -1.6% | x | -3.0% | x
CCOc1ccc(-c2csc(-c3c(N)c(C(=O)c4ccc5c(c4)OCO5)n4ccccc34)n2)cc1 | x | -1.2% | x | x | x | 20.0%
COc1ccc(Nc2nc(C)c(-c3ccccc3)s2)cc1 | u | 7.57µM* | 3.98µM* | u | u | u
Cc1cc(S(=O)(=O)C(CNC(=O)c2ccc(OC(C)C)cc2)c2cccs2)ccc1F (stereo not drawn) | x | -12.9% | x | x | x | x
O=C(NCc1cccnc1)/C(=C/c1ccc(-c2cccc(Cl)c2)o1)S(=O)(=O)c1ccccc1 | -22.1% | 2.0% | -27.4% | -31.5% | -29.3% | -99.3%
O=C(O)/C=C\c1ccccc1Oc1cccc(Cl)c1 | 2.1% | u | 6.8% | 1.1% | -10.5% | -2.5%
O=C1/C(=C/c2cccnc2)CCc2c1[nH]c1ccccc21 | -2.7% | 9.53µM* | 3.16µM* | 12.6% | 27.3% | x
COc1ccc(C(=O)CCc2ccccc2)cc1 | u | 16.9µM* | u | 20.0% | u | x
COc1cccc(/C=C2\SC(=S)N(CCC(=O)Nc3ccc(O)cc3)C2=O)c1 | u | u | 1.2% | x | 0.1% | x
CCOC(=O)/C(C#N)=C/Nc1ccccc1OC | u | 6.75µM* | 2.24µM* | u | 3.16µM* | u
CN(C)c1ccc(Nc2nc3ccccc3n3nnnc23)cc1 | x | 6.75µM* | x | x | x | -8.5%
CN1CCN(C(=O)c2cn(-c3ccccc3)nc2-c2cccs2)CC1 | -5.4% | u | -1.6% | -3.4% | -0.1% | 7.8%
CN(Cc1ccccc1)C(=O)COc1cc(Cl)ccc1Cl | -2.4% | -0.3% | -7.0% | -0.3% | -4.6% | x
O=C(Nc1cccc(S(=O)(=O)N2CCOCC2)c1)c1c2c(nc3ccccc13)CCC2 | -0.7% | -1.7% | 2.0% | -7.2% | -0.6% | 1.9%
CCN(CC)CCNC(=O)c1cn(-c2ccccc2)nc1-c1cccs1 | 0.3% | -15.2% | -1.0% | -2.4% | -1.3% | 6.5%
CCCCN(CC)CCNC(=O)C1CCN(c2nnc(C)c3c(C)n(-c4ccc(C)cc4)nc23)CC1 | x | 2.4% | x | x | x | x
COc1ccccc1CNC(=O)CSc1ccsc1[N+](=O)[O-] | 8.4% | u | 3.55µM* | u | u | 80.0%
CCOc1cccc(C(=O)Nc2ccncc2)c1 | -5.5% | -14.0% | -14.0% | 0.3% | -3.9% | -10.6%
Clc1ccc(-c2nsc(N3CCOCC3)n2)c(Cl)c1 | 3.26µM* | 4.26µM* | 1µM* | u | 0.794µM* | x
CN1CCc2c(sc3nc(SCC(=O)NCc4ccco4)n(-c4ccccc4)c(=O)c23)C1 | 15.7% | -13.3% | 16.7% | u | -3.8% | x
C=CCC1(CC=C)CCCN1C(=O)C1CCC(=O)N(CCc2ccc(OC)cc2)C1 (stereo not drawn) | u | 10.7µM* | 2.51µM* | u | 2.51µM* | x
CCCS(=O)(=O)c1ncc(Cl)c(C(=O)Nc2c(C(=O)c3ccccc3)oc3ccccc23)n1 | x | 0.4% | x | x | x | 1.0%
Cc1cc(NS(=O)(=O)c2ccc(NC(=S)NC(=O)c3ccc(C(C)(C)C)cc3)cc2)no1 | 1.7% | 10.7µM* | 0.7% | u | -4.0% | -0.4%
CCOc1cc(C2C(C#N)=C(N)Oc3n[nH]c(C)c32)ccc1OCCN1CCOCC1 (stereo not drawn) | 5.6% | 4.5%[2.3 µM] | 22.0% | 4.3% | 3.98µM* | 41.7%
CCCOc1ccc(C(=O)Nc2ccc3oc(-c4ccncc4)nc3c2)cc1 | x | -1.4% | x | x | x | -9.0%

Compound activity as filed in PubChem BioAssay.
